Source: PubChem (National Center for Advancing Translational Sciences (NCATS))
Hits are enriched below; roughly 6% of the tested compounds scored in any of these assays.
D1 agonist – activates the human D1 dopamine receptor. activation, % at 2 µM. P21728. actives 1% (n = 360,000). HEK293 T-REx D1 cells, calcium flux, agonist mode; in the data active = activation above about 30%; note: 0% is about no effect
Target sequence (P21728 whole entry, looked up): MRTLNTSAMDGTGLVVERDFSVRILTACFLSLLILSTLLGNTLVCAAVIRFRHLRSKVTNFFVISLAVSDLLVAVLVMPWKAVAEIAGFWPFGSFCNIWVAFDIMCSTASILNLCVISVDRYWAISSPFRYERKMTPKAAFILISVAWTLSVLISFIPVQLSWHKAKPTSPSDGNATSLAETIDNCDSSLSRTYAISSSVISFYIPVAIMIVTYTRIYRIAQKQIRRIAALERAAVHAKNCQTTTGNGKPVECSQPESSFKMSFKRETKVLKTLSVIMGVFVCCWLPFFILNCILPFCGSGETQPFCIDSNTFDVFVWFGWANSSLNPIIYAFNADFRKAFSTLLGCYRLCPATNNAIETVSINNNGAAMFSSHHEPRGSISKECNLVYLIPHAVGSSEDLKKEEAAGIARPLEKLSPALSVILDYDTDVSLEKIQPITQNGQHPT
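Agonism was scored from calcium flux recorded over 180 s (1 read/s) after pintool compound addition, following a 10-cycle baseline. Cells were inducible force-coupled HEK293 TREx D1, plated overnight at 30 C and loaded with no-wash calcium dye.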
D1 potentiator – potentiators of human D1 dopamine receptor; potentiation, % at 10 µM; P21728; AID 504651; actives 0.036% (n = 360,000); HEK293 TREx D1 cells, calcium flux, dopamine EC20 potentiation; in the data active = potentiation above about 30%; note: 0% is about no effect
D1 antag – blocks dopamine activation of the human D1 receptor | activity change, negative = inhibition, % at 10 µM | P21728 | actives 3.2% (n = 360,000) | HEK293 TREx D1 cells, calcium flux, dopamine EC80; active compounds read low; in the data active = activity change below about -30%; note: % is set by controls: 0 for no effect and ±100 for the full control effect
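Tetracycline-induced HEK293 Trex D1 cells, force-coupled to calcium, dye-loaded; compounds added and read 180 s, then EC80 dopamine added and calcium flux tracked kinetically another 180 s.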
D3 ag – activates the human D3 dopamine receptor; max activation, %; actives 0.58% (n = 410,000); P35462; D3R DiscoveRx beta-arrestin cells, luminescence, 90 min; in the data active = max activation above about 30%; note: 0% is about no effect
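Agonist-mode cell screen: cells plated at 1500/well and incubated overnight at 37 °C, then exposed to library compounds for 90 min at 37 °C. Detection reagent was added for 30–60 min at room temperature, and luminescence was read.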
DRD3 antagonist – antagonists of human D3 dopamine receptor | AID 652054 | P35462 | actives 2.5% (n = 360,000) | max response, negative = inhibition, % | D3R cells, DiscoveRx beta-arrestin luminescence, antagonist mode; active compounds read low; in the data active = max response below about -50%; inconclusive = no clear call, values can overlap the other calls; note: % is set by controls: 0 for no effect and ±100 for the full control effect
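Cells plated overnight at 1500 cells/well, then exposed to library compounds with dopamine controls for 90 minutes at 37 degrees C. DiscoveRx reagent added for 30–60 minutes at room temperature; luminescence read, quantitative HTS format.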
* = called active by the depositor; ? = inconclusive; . = no result shown; ! = a repeat was not active.

SMILES | D1 agonist | D1 potentiator | D1 antag | D3 ag | DRD3 antagonist
CC(O)(C#CCN1CCCCC1)c1ccccc1 (centres undefined) | 4.3 | -5.0 | -2.1 | -25.4 | ?
COc1cc(CNC(C)c2ccccc2)cc(Cl)c1OCC(=O)Nc1ccccc1 (centres undefined) | 64.1* | -11.2 | . | 2.9 | 9.1
OC1CCCN(CC(O)COc2ccc(-c3ccccc3)cc2)C1 (centres undefined) | 30.4* | -7.0 | 5.5 | -6.6 | -4.1
Clc1ccc2c(N/N=C/c3ccccc3Br)ccnc2c1 | 3.0 | -1.0 | 5.3 | -15.5 | -21.7
O=C(NCCCN1CCN(c2ccccc2F)CC1)C1CC(=O)N(C2CCCC2)C1 (centres undefined) | 0.9 | . | 2.3 | 41.1* | -77.2*
CCN(c1ccccc1)S(=O)(=O)c1ccc(Cl)c(C(=O)OCC(=O)NC(=O)C(C)C)c1 | 4.1 | -1.3 | -34.0* | 2.4 | 25.5
CCOc1ccc(/C=C2\SC(=S)N(C(C(=O)O)c3ccccc3)C2=O)cc1OC (centres undefined) | 2.8 | -2.2 | 12.4 | -2.5 | 23.4
O=C(NCc1ccccn1)c1ccc(Cn2cc(Br)cn2)o1 | 2.1 | -6.3 | 0.5 | -0.8 | 21.2
Cc1ccc(S(=O)(=O)N/N=C2/CC(c3ccccc3)Oc3ccccc32)cc1[N+](=O)[O-] (centres undefined) | 8.1 | -1.1 | -4.7 | -4.3 | -82.7*
CCN(CC)C(=O)c1ccc2c(c1)N(Cc1c(F)cccc1Cl)C(=O)c1ccccc1S2 | 3.8 | -1.9 | 14.6 | 6.1 | .
CC(=O)c1ccc(NC(=O)CSc2nccn2Cc2ccco2)cc1 | 5.4 | -2.9 | -24.2 | -7.6 | .
CCCC12CN3CC(C)(CN(C1)C3c1ccc(CC)cc1)C2=O (centres undefined) | 4.7 | 1.8 | 7.3 | 2.3 | .
Cc1ccc(CNC(=O)c2ccc(Cn3c(=O)c4ccccc4n(CC(=O)Nc4ccc(C)cc4)c3=O)cc2)cc1 | 33.3* | 1.6 | 5.8 | 2.8 | .
Fc1ccc(C(NCCc2ccc(Cl)cc2)c2nnc(-c3ccccc3Cl)o2)cc1 (centres undefined) | 25.3 | 0.8 | -3.2 | -2.5 | .
CCOC(=O)c1ccc(NC(C)=O)c([N+](=O)[O-])c1 | 4.5 | 11.1 | -0.7 | 9.1 | 1.2
COc1cc(NC(=O)CSc2cc(=O)n(C)c3ccccc23)cc(OC)c1OC | -1.7 | 6.8 | -3.2 | 10.4 | .
O=C(Nc1ccn(CCCNCC(c2ccccc2)c2ccccc2)c(=O)n1)OCc1ccccc1 | . | . | . | -8.1 | -29.7
O=C(CS(=O)(=O)c1cccc2nsnc12)N1CCN(c2ccc(F)cc2)CC1 | 2.6 | -5.0 | -9.7 | -0.4 | .
CCCCN(CCCC)C(=O)CN(C)S(=O)(=O)c1ccc2c(c1)c(=O)n(C)c(=O)n2C | 1.3 | -0.4 | -22.5 | -11.4 | .
O=C(c1ccc2c(c1)N(Cc1ccc(F)cc1)CCS2)N1CCN(c2ccccc2)CC1 | -0.5 | -1.2 | -2.9 | 2.4 | .
Cc1ccc(-c2c3c(=O)n(C)c(=O)n(C)c3cn2N2CCOCC2)cc1 | -0.5 | 1.2 | -6.9 | 3.0 | -50.8*
CC1(C(=O)NC2CCN(Cc3ccccc3)CC2)CCN1Cc1ccc2ccccc2c1 (centres undefined) | . | . | . | -10.7 | -97.1*
CCN1CCN(C(=O)c2ccc3c(c2)N(Cc2ccccc2)C(=O)c2ccccc2S3(=O)=O)CC1 | 4.7 | -6.0 | 8.7 | -15.2 | -72.2*
CCN(CC)c1ccc2nc3ccc(N)cc3[n+](-c3ccccc3)c2c1 | 1.9 | -4.2 | 4.0 | -10.2 | -56.3*
CC(=O)c1ccc(NC(=O)CSc2nnc3ccc(-c4ccc(Cl)cc4)nn23)cc1 | -3.8 | 3.6 | . | 8.3 | .
SMILES | D1 agonist | D1 potentiator | D1 antag | D3 ag | DRD3 antagonist
CO[C@H]1C[C@@H]2CC[C@@H](C)[C@@](O)(O2)C(=O)C(=O)N2CCCC[C@H]2C(=O)O[C@H]([C@H](C)C[C@@H]2CC[C@@H](OCCO)[C@H](OC)C2)CC(=O)[C@H](C)/C=C(\C)[C@@H](O)[C@@H](OC)C(=O)[C@H](C)C[C@H](C)/C=C/C=C/C=C/1C | . | . | . | -7.4 | .
CC(C)c1ccc(OCC(=O)Nc2ccncc2)cc1 | 18.4 | 0.4 | -33.7* | -6.3 | -9.2
COC(=O)C1=C(C)N(Cc2ccccc2)C(=NCC(C)C)N[C@H]1c1ccccc1 | 40.4*! | -5.1 | 2.1 | 7.9 | -2.6
COc1ccc(N=c2ssnc2Cl)cc1 | 2.2 | -0.1 | 3.5 | -6.0 | -55.2*
Cc1noc(NS(=O)(=O)c2ccc(NC(=O)c3ccc(Br)o3)cc2)c1C | 2.0 | 2.2 | -10.5 | -0.2 | -71.6*
CCOc1ccc(-c2cc(CCCC(=O)NCCc3ccc(SC)cc3)no2)cc1 | 1.6 | 0.2 | -6.9 | 6.1 | .
CS(=O)(=O)N1CCCc2cc(C(=O)Nc3cccc(C(F)(F)F)c3)ccc21 | 1.5 | 0.8 | -17.0 | -10.5 | .
Cc1ccccc1C(=O)Nc1cc(S(=O)(=O)N2CCCCC2)ccc1N1CCN(C)CC1 | 5.4 | -1.8 | 5.4 | -3.0 | -4.8
COc1ccccc1-c1cc(C(=O)N/N=C/c2cccs2)c2ccccc2n1 | -0.7 | -2.5 | -19.1 | -30.8 | -78.1*
